Assay results reported in PubChem BioAssay AID2156 (Johns Hopkins Ion Channel Center, 2009).
Hit rate of the full screen: of about 310,000 compounds, about 3,400 (1.1%) were called active. The entries come from a sample that favours actives as a whole. Values without a mark were called inactive.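 Rule for the calls: active = fluorescence ratio B-score at most minus 3 library SDs, with starting brightness B-score within 2 library SDs (cut at about -5.5 in these data); inactive = the rest, inconclusive results apart.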

Target: Potassium voltage-gated channel subfamily KQT member 2 (Rattus norvegicus) (UniProt O88943)
Sequence (O88943 whole entry, looked up): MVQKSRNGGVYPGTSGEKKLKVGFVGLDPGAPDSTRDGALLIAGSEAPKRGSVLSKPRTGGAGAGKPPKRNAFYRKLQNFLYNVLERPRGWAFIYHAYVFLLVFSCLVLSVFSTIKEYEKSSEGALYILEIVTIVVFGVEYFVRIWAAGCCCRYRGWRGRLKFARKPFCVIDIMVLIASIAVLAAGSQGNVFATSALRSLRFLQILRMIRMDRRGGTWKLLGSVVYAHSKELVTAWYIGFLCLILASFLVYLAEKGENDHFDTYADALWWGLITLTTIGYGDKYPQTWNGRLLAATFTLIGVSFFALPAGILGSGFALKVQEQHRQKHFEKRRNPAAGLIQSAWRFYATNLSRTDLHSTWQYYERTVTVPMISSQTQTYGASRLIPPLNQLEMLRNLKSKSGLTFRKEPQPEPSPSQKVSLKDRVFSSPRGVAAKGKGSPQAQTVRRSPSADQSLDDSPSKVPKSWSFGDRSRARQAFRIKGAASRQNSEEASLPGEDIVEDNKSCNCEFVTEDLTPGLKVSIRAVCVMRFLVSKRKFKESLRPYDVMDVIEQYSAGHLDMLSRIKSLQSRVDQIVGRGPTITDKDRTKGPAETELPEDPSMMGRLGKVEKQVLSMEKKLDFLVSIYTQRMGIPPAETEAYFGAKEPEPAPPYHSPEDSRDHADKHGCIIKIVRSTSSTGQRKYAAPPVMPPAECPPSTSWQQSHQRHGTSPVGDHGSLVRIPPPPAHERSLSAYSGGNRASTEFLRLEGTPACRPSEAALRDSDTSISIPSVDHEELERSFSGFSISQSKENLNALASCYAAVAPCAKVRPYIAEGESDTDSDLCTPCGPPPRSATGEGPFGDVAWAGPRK
Assay: KCNQ2 channel blockers in CHO-K1 cells – cell-based, FluxOR thallium flux, B-score, primary screen (AID 2156)
Conditions: 20 min, at 10 µM; active compounds read low

| SMILES | B-score |
| --- | --- |
| Cc1ccc(Cn2c(C)c3cnn(CC(=O)N4CCC5(CC4)OCCO5)c(=O)c3c2C)cc1 | inactive |
| O=C(O)C1CSC(c2cccnc2)N1 (stereo not given) | -1.95 |
| COc1ccc(C2N3CC(C)(C)CN23)cc1 (stereo not given) | inactive |
| O=C(CCN1CCCCC1)NCC(=O)Nc1ccc(Br)cc1C(=O)c1ccccc1 | -0.1 |
| COc1ccccc1OC(=O)c1ccc(C)c(S(=O)(=O)N2CCOCC2)c1 | inactive |
| COc1ccccc1C1=NCc2nnc(CSC)n2-c2ccc(Cl)cc21 | inactive |
| CN(C)CC1Oc2ccccc2OC1(O)c1ccccc1 (stereo not given) | -8.59 (active) |
| Cc1nn(-c2ccccc2)c(C)c1NC(=O)COC(=O)Cc1ccccc1 | inactive |
| CC(C)(C)c1ccc(CN2C(=O)CN=C(c3ccccc3)c3ccccc32)cc1 | -6.95 (active) |
| CCCCCn1c(=O)c(C(=O)NCc2ccccc2)c(O)c2ccccc21 | -3.71 |
| C/C(=N/O)c1ccc2ccc3ccccc3c2c1 | -0.17 |
| Cc1nc2ccccn2c1P(=S)(N1CCCCC1)N1CCCCC1 | -5.55 (active) |
| COc1ccc(CN2CCN(c3ccccc3F)CC2)c(OC)c1 | -0.09 |
| CCOC(=O)c1c(-c2ccccc2)oc2ccc(OC(=O)N(C)C)cc12 | -4.87 |
| CC[C@H]1CC2CN3CCc4c([nH]c5ccccc45)C(C(=O)OC)(C2)C13 (stereo not given in full) | -0.03 |
| O=C(NC(c1ccc(Cl)cc1)P(=O)(Oc1ccccc1)Oc1ccccc1)OCc1ccccc1 (stereo not given) | -9.52 (active) |
| O=c1[nH]c(O)c(C=Nc2cc(F)cc(F)c2)c(=O)[nH]1 | inactive |
| C=CC12CN(C)[C@@H]3C4CO[C@H](C[C@H]41)[C@]1(C(=O)Nc4ccccc41)[C@@H]32 (stereo not given in full) | inactive |
| CCCCCCCCCCCCn1ccc(=N)cc1 | -3.45 |
| O=C1CC(=O)N(Cc2ccccc2)C(=O)N1CCCCCCN1C(=O)CC(=O)N(Cc2ccccc2)C1=O | inactive |
| O=C(c1ccccc1[N+](=O)[O-])N1CCC2(CC1)OCCO2 | inactive |
| O=C(c1cc2nc(-c3ccccc3)cc(-c3ccccc3)n2n1)N1CCC2(CC1)OCCO2 | -2.41 |
| COc1ccccc1CN1CCN(C(=O)Cc2ccccc2)CC1 | -0.38 |
| CC(c1ccccc1)(c1ccccc1)c1ccncc1 | -6.57 (active) |
| COc1ccc2c(c1)[C@]13CCCCC1C(C2)N(C)CC3 (stereo not given in full) | inactive |
